Test [1] is described as follows: Confirmation and Secondary Assay for Modulators of Hemoglobin Beta Chain Splicing at IVS2 654 locus (AID 910).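 Also: per-well total GFP intensity by laser scanning cytometry after 2-day treatment.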 As to conditions: HeLa EGFP-654 splicing reporter, GFP fluorescence, 48 h; series mostly up to 46.1 µM. The method, boiled down:
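HeLa cells stably carrying EGFP interrupted by mutant beta-globin IVS2-654 intron (CMV-driven) were treated with compound for 2 days at 37C; corrected splicing was scored as total peak GFP intensity per well (488 nm excitation, 500-520 nm emission).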

Test [2] is described as follows: Confirmation and Secondary Assay for Modulators of Hemoglobin Beta Chain Splicing at IVS2 705 locus (AID 930).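 Also: HeLa cells stably expressing the EGFP-705 splicing reporter; GFP fluorescence per well restored by corrected splicing of the IVS2-705 intron in EGFP.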 Particulars: HeLa EGFP-705 splicing reporter, GFP fluorescence, 48 h; series mostly up to 46.1 µM. The method, boiled down:
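Secondary splice-site specificity test uses HeLa expressing CMV-driven EGFP interrupted by IVS2-705; cells were treated 2 days at 37C with 500 nM antisense PNA as positive control.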

In test [3] the target is Cytochrome P450 2C19 (Homo sapiens) (UniProt P33261). The test can be described thus: qHTS Assay for Inhibitors and Substrates of Cytochrome P450 2C19 (AID 899). Also: nearly all actives have a fitted effect of over 60% in size. Particulars: recombinant CYP2C19, luciferin-H EGE luminescence; series mostly up to 57.1 µM. The method, boiled down:
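NADPH-dependent conversion of Luciferin-H EGE (10uM, at KM) by 5nM enzyme in 50mM KPO4, 60 min at 37C following 10 min compound preincubation. Stopped with luciferin detection buffer; luminescence read after 20 min.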
(In general: qHTS replaces the single test concentration by a dilution series.)

Test [4] concerns the target Nuclear receptor subfamily 1 group I member 3 (Homo sapiens) (UniProt Q14994). In words: Primary qHTS for antagonist of constitutive androstane receptor (CAR) against the NCATS DSHEA and TCM libraries (AID 1794836). As to conditions: CAR reporter cell assay, antagonist mode, luciferase; series mostly up to 40 µM. Summed up: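 HepG2 cells stably carrying hCAR and a CYP2B6 luciferase reporter (2,500 cells/well) attached for 5 h, then received compounds with 48 uM CITCO for 24 h at 37C. ONE-Glo luminescence read antagonism; CellTiter-Fluor (405/540 nm) gave viability.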

Test [5] deals with Cytochrome P450 2C9 (Homo sapiens) (UniProt P11712). In words: qHTS for inhibitors of CYP2C9 against the NCATS DSHEA and TCM libraries (AID 1919973).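 Also: luminogenic pro-luciferin CYP2C9 substrate turned into luciferin with NADPH regeneration.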 Particulars: recombinant CYP2C9 enzyme activity, luminescence; series mostly up to 34.1 µM. Summed up: (§1)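 Light output from converted D-luciferin reports remaining CYP activity. Compounds preincubate with enzyme and substrate for 15 min; NADPH regeneration (1x final) runs the reaction for 30-45 min.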

Test [6] has as its target Cytochrome P450 2C19 (Homo sapiens) (UniProt P33261). The test can be described thus: qHTS for inhibitors of CYP2C19 against the NCATS DSHEA and TCM libraries (AID 1919974).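 Also: luminescence from luciferin released by CYP2C19 oxidation of a pro-luciferin substrate.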 As to conditions: CYP2C19 enzyme inhibition, luminescence qHTS; series mostly up to 34.1 µM. The method, boiled down: as §1
Test [7] in a line: KB-8-5-11 P-gp reporter qHTS against the NCATS DSHEA and TCM libraries (AID 1919977). As to conditions: KB-8-5-11 cells; series mostly up to 26.1 µM. Summed up:
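CellTiter-Glo luminescence after ~72 h exposure at 37C gave viability of KB-8-5-11 cells, the P-gp-overexpressing subline. Substances were titrated; colchicine was omitted from assay medium.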

Test [8] is described as follows: qHTS for differential inhibitors of proliferation of Plasmodium falciparum line D10 (AID 1877).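 Also: parasites grown with compound for 72 h before DNA staining.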 Particulars: series mostly up to 28.7 µM.
A short description of test [9]: qHTS for differential inhibitors of proliferation of Plasmodium falciparum line Dd2 (AID 1882).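 Also: compound exposure of 72 h on infected erythrocytes; nearly all actives have a fitted effect of over 65% in size.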 Particulars: Potency: Plasmodium falciparum Dd2 proliferation inhibition; series mostly up to 28.7 µM. The method, boiled down: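 SYBR Green I DNA fluorescence read-out, ex 485/em 535 nm. Signals were normalized to 0.29 uM artemisinin and DMSO wells, then corrected using vehicle-only plates flanking each stack. Parasite growth ran 72 h in erythrocytes before lysis.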

A short description of test [10]: qHTS for differential inhibitors of proliferation of Plasmodium falciparum line W2 (AID 1883).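 Also: parasites grown with compound for 72 h before lysis and staining.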 Also: potency is read from the fitted curve at half-maximal effect. As to conditions: Potency: Plasmodium falciparum W2 proliferation inhibition; series mostly up to 28.7 µM.
Test [11] can be described thus: qHTS for differential inhibitors of proliferation of Plasmodium falciparum line HB3 (AID 1886).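 Also: parasites grown with compound for 72 h before SYBR Green readout.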 Particulars: Potency: Plasmodium falciparum HB3 proliferation inhibition; series mostly up to 28.7 µM.
The target of test [12] is ATP-dependent DNA helicase Q1 (Homo sapiens) (UniProt P46063). In words: qHTS Validation Assay for Inhibitors of RecQ-Like Dna Helicase 1 (RECQ1) (AID 2353). As to conditions: recombinant RECQ1 helicase DNA unwinding assay; series mostly up to 25.6 µM. The method, boiled down:
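50 nM RECQ1T1 preincubated 15 min with compound in Tris pH 8.0 buffer with MgCl2, DTT, Tween-20 and 2.5 ug/ml poly(dI-dC); started with 200 nM TAMRA/BHQ-2 forked duplex and 2 mM ATP. Unwinding read as fluorescence (525/598 nm), two reads 2 h apart.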

The nature of test [13]: Validation screen for inhibitors of Lassa infection (AID 463096; calls by dose curve). As to conditions: Lassa virus infection, cell-based; series mostly up to 46.1 µM.
A short description of test [14]: Quantitative high throughput screen for delayed death inhibitors of the malarial parasite plastid, 96 hour incubation (AID 488745).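 Also: luciferase-expressing P. falciparum in erythrocytes at 2% hematocrit and 0.1% parasitemia; nearly all actives have a fitted effect of over 70% in size.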 As to conditions: Plasmodium falciparum growth; series mostly up to 28.7 µM. Summed up:
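Growth of reporter-bearing P. falciparum in red cells is measured after 96 h with compound, covering two erythrocytic cycles. Luminescence from the integrated luciferase serves as the growth signal.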

Test [15] in a line: Quantitative high throughput screen for delayed death inhibitors of the malarial parasite plastid, 48 hour incubation (AID 488752). Also: nearly all actives have a fitted effect of over 65% in size. Particulars: Plasmodium falciparum growth; series mostly up to 28.7 µM. The method, boiled down: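 One parasite generation (48 h, 37 C, 5% CO2) of luciferase-reporter P. falciparum in erythrocytes is run with test compound; decreased luminescence indicates inhibited growth.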

Test [16] concerns the target M-phase phosphoprotein 8 (Homo sapiens) (UniProt Q99549). The test can be described thus: qHTS Validation Assay for Inhibitors for MPP8 Chromodomain Interactions with Methylated Histone Tails (AID 488949).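 Also: AlphaScreen signal from MPP8 chromodomain bound to biotinylated H3K9me3 peptide; top concentration of the series differs between compounds; nearly all actives have a fitted effect of over 55% in size.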 Particulars: AlphaScreen MPP8 binding to H3K9me3 peptide; series mostly up to 114 µM. The method, boiled down:
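AlphaScreen read-out: streptavidin donor and nickel chelate acceptor beads (final 10 ug/mL), 30 min in the dark at RT. Complex of 50 nM MPP8 and 50 nM b-H3(1-18)K9me3 peptide had been exposed to compounds for 30 min beforehand.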

Test [17] deals with Transient receptor potential cation channel subfamily V member 1 (Homo sapiens) (UniProt Q8NER1). In words: HTS Assay for Compounds that Act as Enhancers of the Vanilloid Receptor 1 (AID 488979). Particulars: TRPV1-expressing cells, enhancer of channel activity; series mostly up to 41.7 µM. The method, boiled down: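 TRPV1-expressing cells loaded with Fluo-8 calcium dye; compounds added and calcium influx read kinetically for 3 min (agonist phase), then capsaicin at EC20 added and read 2 min more for enhancement. Fluorescence ex 480/em 520 nm.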

For test [18], the target named is Thyrotropin receptor (Homo sapiens) (UniProt P16473). In words: qHTS Assay for Antagonists of the Thyroid Stimulating Hormone Receptor (AID 488980). As to conditions: TSHR-expressing cells, cAMP antagonist read-out; series mostly up to 57.5 µM. The method, boiled down: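 TSHR-HEK293 cells; 70 uM RO 20-1724 PDE inhibitor; compound + EC80 TSH (4 nM final); anti-cAMP cryptate antibody/cAMP-d2 in lysis buffer, 30 min RT; HTRF 665/620 nm read.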

In test [19] the target is Galactokinase (Homo sapiens) (UniProt P51570). The test can be described thus: qHTS Validation Assay for Inhibitors of Human Galactokinase (GALK) (AID 493189). Particulars: purified human GALK enzyme activity, qHTS 7-point titration; series mostly up to 57.5 µM. The method, boiled down: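 Luminescence from leftover ATP (Kinase-Glo Plus, 10 min) served as read-out after a 1 h room-temperature reaction of 5 nM GALK, 100 uM galactose and 35 uM ATP at pH8.0.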

Test [20] addresses Voltage-gated inwardly rectifying potassium channel KCNH2 (Homo sapiens) (UniProt Q12809). In words: qHTS Assay for Small Molecule Inhibitors of the Human hERG Channel Activity (AID 588834).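 Also: top concentration of the series differs between compounds; lower thallium flux fluorescence means stronger hERG block; nearly all actives have a fitted effect of over 50% in size.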 As to conditions: U2OS BacMam hERG, FluxOR thallium flux fluorescence; series mostly up to 92.2 µM. Summed up:
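Concentration-response qHTS measuring drop in thallium-sensitive dye signal. U2OS cells carrying BacMam hERG; compound exposure ~10 min, then stimulation buffer and 2 min read at 1 sec intervals.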

Results filed as inconclusive are left out. Active and inactive are the calls of the source. Unless noted, calls follow the shape of the dose curve; as a rule, active = well fitted curve in the direction sought with a large enough effect; inconclusive = small, poorly fitted or top-dose-only effect, or another doubt; inactive = no such curve, though single readings can be large; an effect the other way counts as inactive or inconclusive.

Sequence of Thyrotropin receptor (Homo sapiens) (P16473 whole entry, looked up): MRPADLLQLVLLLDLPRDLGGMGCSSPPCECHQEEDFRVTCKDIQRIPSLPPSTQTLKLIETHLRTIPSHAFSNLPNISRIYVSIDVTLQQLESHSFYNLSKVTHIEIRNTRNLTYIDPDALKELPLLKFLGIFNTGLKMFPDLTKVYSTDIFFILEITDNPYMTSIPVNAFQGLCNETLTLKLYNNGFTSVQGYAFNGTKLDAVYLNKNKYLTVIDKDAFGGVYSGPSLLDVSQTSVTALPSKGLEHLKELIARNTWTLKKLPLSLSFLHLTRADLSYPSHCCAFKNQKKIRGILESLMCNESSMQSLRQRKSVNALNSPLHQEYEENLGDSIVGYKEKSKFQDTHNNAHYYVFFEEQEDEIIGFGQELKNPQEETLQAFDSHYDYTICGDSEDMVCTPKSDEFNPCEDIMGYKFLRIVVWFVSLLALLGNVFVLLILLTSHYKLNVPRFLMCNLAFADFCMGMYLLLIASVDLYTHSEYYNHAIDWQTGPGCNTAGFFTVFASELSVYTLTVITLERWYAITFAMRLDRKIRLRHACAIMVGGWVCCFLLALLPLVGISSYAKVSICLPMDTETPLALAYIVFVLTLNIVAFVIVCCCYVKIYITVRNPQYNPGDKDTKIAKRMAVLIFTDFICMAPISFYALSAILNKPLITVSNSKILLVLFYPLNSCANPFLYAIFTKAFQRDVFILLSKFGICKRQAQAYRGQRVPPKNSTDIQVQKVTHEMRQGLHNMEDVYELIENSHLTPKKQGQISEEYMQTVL
Sequence of ATP-dependent DNA helicase Q1 (Homo sapiens) (P46063 whole entry, looked up): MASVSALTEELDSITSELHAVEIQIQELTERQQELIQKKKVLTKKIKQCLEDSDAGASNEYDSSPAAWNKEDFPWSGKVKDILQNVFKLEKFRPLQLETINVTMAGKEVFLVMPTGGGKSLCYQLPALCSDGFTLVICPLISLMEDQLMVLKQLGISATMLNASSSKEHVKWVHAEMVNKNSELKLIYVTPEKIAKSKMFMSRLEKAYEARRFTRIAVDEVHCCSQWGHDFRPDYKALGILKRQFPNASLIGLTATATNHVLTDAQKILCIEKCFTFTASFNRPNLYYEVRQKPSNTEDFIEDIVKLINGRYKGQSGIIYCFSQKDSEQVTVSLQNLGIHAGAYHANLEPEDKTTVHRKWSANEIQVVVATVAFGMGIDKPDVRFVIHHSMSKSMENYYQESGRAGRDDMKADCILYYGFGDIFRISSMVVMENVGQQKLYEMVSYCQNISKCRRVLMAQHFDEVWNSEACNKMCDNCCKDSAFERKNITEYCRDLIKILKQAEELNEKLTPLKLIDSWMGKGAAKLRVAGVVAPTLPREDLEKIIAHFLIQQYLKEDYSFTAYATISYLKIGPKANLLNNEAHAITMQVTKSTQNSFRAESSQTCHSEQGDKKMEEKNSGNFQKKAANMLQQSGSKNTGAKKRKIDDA
Sequence of Voltage-gated inwardly rectifying potassium channel KCNH2 (Homo sapiens) (Q12809 whole entry, looked up): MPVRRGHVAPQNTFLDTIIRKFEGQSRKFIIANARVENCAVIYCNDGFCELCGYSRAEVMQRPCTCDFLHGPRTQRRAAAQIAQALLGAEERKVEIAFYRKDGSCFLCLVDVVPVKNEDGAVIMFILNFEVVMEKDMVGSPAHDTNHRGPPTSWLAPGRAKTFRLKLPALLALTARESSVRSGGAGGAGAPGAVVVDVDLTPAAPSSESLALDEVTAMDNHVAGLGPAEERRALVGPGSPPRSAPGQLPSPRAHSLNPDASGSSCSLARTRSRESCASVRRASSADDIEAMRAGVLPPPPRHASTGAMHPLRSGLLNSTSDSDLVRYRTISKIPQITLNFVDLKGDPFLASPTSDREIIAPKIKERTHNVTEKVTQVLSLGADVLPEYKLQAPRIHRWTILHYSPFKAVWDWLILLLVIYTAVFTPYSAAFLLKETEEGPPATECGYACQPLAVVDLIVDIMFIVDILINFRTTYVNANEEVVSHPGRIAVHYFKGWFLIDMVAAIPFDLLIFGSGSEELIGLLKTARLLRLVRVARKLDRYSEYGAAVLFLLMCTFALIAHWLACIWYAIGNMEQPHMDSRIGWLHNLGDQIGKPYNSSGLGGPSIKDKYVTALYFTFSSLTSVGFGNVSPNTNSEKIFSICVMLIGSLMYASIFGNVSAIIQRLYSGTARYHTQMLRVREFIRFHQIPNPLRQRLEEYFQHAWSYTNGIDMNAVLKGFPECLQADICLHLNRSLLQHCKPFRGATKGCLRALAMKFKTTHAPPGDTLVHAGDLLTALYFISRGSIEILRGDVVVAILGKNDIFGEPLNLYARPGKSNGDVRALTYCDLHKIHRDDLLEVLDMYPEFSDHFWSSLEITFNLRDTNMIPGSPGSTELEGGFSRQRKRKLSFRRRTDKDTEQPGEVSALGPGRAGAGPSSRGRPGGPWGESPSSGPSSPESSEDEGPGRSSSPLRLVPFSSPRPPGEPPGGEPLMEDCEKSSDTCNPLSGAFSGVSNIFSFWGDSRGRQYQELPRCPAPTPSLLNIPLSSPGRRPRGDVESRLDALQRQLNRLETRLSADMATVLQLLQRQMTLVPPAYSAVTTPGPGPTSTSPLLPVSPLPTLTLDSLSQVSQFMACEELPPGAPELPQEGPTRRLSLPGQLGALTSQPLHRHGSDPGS
Sequence of M-phase phosphoprotein 8 (Homo sapiens) (Q99549 whole entry, looked up): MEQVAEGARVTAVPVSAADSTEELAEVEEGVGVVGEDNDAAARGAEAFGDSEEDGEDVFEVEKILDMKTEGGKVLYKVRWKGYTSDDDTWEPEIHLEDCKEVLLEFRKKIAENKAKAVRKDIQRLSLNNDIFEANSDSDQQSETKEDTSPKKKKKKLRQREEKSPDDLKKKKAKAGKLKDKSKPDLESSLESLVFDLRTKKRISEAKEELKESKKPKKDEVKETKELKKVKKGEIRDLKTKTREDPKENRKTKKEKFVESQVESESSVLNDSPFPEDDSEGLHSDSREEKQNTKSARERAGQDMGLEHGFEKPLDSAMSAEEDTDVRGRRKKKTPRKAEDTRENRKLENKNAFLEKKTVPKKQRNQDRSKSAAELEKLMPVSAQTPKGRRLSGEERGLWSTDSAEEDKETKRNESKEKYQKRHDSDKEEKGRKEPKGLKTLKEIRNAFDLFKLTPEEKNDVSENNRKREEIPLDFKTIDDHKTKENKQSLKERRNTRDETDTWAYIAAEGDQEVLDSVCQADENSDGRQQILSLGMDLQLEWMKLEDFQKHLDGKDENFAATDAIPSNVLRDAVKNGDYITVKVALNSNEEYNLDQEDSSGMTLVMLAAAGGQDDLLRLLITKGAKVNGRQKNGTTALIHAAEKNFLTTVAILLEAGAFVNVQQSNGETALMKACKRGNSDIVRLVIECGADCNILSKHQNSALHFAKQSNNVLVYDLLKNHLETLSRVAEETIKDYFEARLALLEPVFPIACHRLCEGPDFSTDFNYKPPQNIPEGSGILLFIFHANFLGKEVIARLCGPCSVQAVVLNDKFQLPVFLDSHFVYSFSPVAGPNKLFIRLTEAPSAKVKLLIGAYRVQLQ
Sequence of Cytochrome P450 2C19 (Homo sapiens) (P33261 whole entry, looked up): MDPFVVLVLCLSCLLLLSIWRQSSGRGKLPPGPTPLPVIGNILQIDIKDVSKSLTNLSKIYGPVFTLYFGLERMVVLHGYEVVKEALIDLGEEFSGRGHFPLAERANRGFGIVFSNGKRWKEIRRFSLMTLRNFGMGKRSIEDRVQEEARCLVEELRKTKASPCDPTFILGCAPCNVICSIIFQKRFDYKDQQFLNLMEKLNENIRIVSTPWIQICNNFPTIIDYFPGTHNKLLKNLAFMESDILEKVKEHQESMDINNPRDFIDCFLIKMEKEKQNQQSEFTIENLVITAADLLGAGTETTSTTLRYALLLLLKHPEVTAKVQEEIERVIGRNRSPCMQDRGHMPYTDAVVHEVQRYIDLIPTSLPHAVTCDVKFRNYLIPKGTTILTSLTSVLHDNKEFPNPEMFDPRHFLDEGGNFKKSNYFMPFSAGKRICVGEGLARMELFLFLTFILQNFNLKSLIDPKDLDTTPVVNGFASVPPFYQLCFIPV
Sequence of Galactokinase (Homo sapiens) (P51570 whole entry, looked up): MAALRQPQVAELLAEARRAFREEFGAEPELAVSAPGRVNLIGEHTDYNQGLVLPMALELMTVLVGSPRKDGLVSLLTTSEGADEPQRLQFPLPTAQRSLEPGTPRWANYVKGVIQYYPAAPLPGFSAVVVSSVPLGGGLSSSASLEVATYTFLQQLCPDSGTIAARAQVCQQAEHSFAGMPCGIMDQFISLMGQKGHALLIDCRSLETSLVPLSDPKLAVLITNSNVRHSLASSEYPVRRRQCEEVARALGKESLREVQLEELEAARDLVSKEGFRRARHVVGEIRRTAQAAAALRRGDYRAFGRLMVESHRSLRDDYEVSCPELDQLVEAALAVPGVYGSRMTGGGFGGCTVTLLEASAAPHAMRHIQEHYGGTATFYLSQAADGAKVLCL
Sequence of Cytochrome P450 2C9 (Homo sapiens) (P11712 whole entry, looked up): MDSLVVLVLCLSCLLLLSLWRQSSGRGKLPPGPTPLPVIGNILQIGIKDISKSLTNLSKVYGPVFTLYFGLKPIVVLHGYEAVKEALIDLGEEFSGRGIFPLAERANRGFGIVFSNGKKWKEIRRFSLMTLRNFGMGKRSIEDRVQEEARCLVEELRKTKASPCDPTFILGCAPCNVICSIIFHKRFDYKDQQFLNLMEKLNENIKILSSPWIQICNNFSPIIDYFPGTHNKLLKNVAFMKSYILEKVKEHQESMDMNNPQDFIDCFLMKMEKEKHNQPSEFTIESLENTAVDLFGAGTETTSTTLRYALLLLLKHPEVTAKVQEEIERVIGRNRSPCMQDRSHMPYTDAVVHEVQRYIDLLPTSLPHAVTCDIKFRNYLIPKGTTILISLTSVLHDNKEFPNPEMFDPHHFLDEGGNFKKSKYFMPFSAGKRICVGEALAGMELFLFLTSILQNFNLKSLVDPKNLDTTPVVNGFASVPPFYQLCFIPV

Regarding `CN(C)C1C(=O)C(C(N)=O)=C(O)[C@@]2(O)C(=O)C3=C(O)c4c(O)ccc(Cl)c4[C@](C)(O)C3CC12` (stereo partly drawn), the Potency entry in [1] and in test [2] was “inactive” throughout.

As for `CN(C)[C@@H]1C(=O)C(C(N)=O)=C(O)[C@]2(O)C(=O)C3=C(O)c4c(O)cccc4[C@@](C)(O)[C@@H]3C[C@@H]12`, the Potency entry in test [3] was “inactive”.

On to `N#CC(O[C@@H]1O[C@H](CO[C@@H]2O[C@H](CO)[C@@H](O)[C@H](O)[C@H]2O)[C@@H](O)[C@H](O)[C@H]1O)c1ccccc1` (stereo partly drawn), for which the Potency entry in [4], in test [5], in [6] and in test [7] was “inactive” in each case.

Regarding `C[C@]12CC[C@H]3[C@@H](CCC4C[C@H](O)CC[C@@]43C)[C@@H]1CC[C@@H]2O` (stereo partly drawn), the Potency result in test [8], in test [9], in test [10], in test [11], in test [13] and in test [14] was “inactive” in each case. The Potency entry in test [15], in test [16] and in [20] was “inactive” throughout. The outcome in [12], in [17], in test [18] and in test [19] was inactive.

For the compound `NCC#Cc1ccccc1`, the Potency entry in [8], in [9], in [11], in test [13], in [14] and in [15] was “inactive” throughout. In addition, the Potency entry in test [16] and in test [20] was “inactive” in each case. For the same compound, the Potency in test [10] was 12.6 µM (active). The result in test [12], in test [17], in test [18] and in [19] was inactive.

The values are drawn from PubChem BioAssay (NCATS).
